From the supplement of paper PMC6555819

Key:
Assay in all cases: PBM binding z-score (relative to random genomic background probes); higher = stronger binding; sequences stand for … in GC…GCGATTGACAGCGTAGAATGAAGG
[1] = system: FXR:RXRa (NR concentration 270 nM, RXRa partner concentration 90 nM)
In short: (§1)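 Each nuclear receptor dimer, without ligand, was incubated for 1 h on custom Agilent 4×180K protein-binding microarrays. Binding was detected with antibodies against each partner (one per run), and scanned fluorescence was regression-normalized. The binding z-scores are referenced to random human genomic background probes.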

[2] = system: LXRa:RXRa (NR concentration 270 nM, RXRa partner concentration 90 nM)
In short: as §1

[3] = system: LXRa homodimer (NR concentration 270 nM)
In short: as §1

[4] = system: LXRb:RXRa (NR concentration 270 nM, RXRa partner concentration 90 nM)
In short: as §1

[5] = system: LXRb homodimer (NR concentration 270 nM)
In short: as §1

[6] = system: PPARa:RXRa (NR concentration 270 nM, RXRa partner concentration 90 nM)
In short: as §1

[7] = system: PPARg:RXRa (NR concentration 180 nM, RXRa partner concentration 90 nM)
In short: as §1

[8] = system: PPARg:RXRa 270nM:90nM, anti-RXR (NR concentration 270 nM, RXRa partner concentration 90 nM)
In short: as §1

[9] = system: PPARg:RXRa 30nM:10nM, anti-RXR (NR concentration 30 nM, RXRa partner concentration 10 nM)
In short: as §1

[10] = system: PPARg:RXRa 90nM:30nM, anti-RXR (NR concentration 90 nM, RXRa partner concentration 30 nM)
In short: as §1

For ATTTCTAGGTAACCAAGTTCAGTGAATGCCGAAC, the PBM binding z-score [1] was 0.465, the PBM binding z-score [2] was 0.956 and the PBM binding z-score [3] was 1.1. For the same sequence, the PBM binding z-score [4] was 0.544, the PBM binding z-score [5] was 0.68 and the PBM binding z-score [6] was 2.16. The PBM binding z-score [7] was 1.8, the PBM binding z-score [8] was 1.8 and the PBM binding z-score [9] was 0.773. For the same sequence, the PBM binding z-score [10] was 1.38.

For TCCCGGAGGACACGAAAGGTCAGAGCTCGACATC, the PBM binding z-score [1] was 3.13, the PBM binding z-score [2] was 3.95 and the PBM binding z-score [3] was 2.89. The PBM binding z-score [4] was 2.93, the PBM binding z-score [5] was -0.374 and the PBM binding z-score [6] was 3.45. It also gave a PBM binding z-score [7] of 1.51, a PBM binding z-score [8] of 2.59 and a PBM binding z-score [9] of 2.05. The PBM binding z-score [10] was 2.49.

Work on CCTCGGAGGACAACAGGAGGTCAGACCTGCCAGA yielded a PBM binding z-score [1] of 0.836, a PBM binding z-score [2] of 2.12 and a PBM binding z-score [3] of 2.37. The PBM binding z-score [4] was 1.52, the PBM binding z-score [5] was -0.492 and the PBM binding z-score [6] was 1.96. The PBM binding z-score [7] was 0.605, the PBM binding z-score [8] was 0.0936 and the PBM binding z-score [9] was -0.634. It also gave a PBM binding z-score [10] of -0.359.

TCTTGTAGATCAATAGCGGTTAAGAAAGTGCGCT gave a PBM binding z-score [1] of 0.25, a PBM binding z-score [2] of 0.57 and a PBM binding z-score [3] of 0.174. It also gave a PBM binding z-score [4] of 0.435, a PBM binding z-score [5] of -0.253 and a PBM binding z-score [6] of 0.5. For the same sequence, the PBM binding z-score [7] was -0.524, the PBM binding z-score [8] was 1.28 and the PBM binding z-score [9] was 2.75. The PBM binding z-score [10] was 2.17.

CCTTACGGGTCACTGACATGTTATAGCATTTGGA showed a PBM binding z-score [1] of 5.55, a PBM binding z-score [2] of 3.84 and a PBM binding z-score [3] of 0.306. The PBM binding z-score [4] was 3.54, the PBM binding z-score [5] was 0.233 and the PBM binding z-score [6] was 5.2. The PBM binding z-score [7] was 4.42, the PBM binding z-score [8] was 4.66 and the PBM binding z-score [9] was 2.21. The PBM binding z-score [10] was 3.45.

Work on AGAATGAGGTTATTAAGTTCAGGGAATTGCGGTC yielded a PBM binding z-score [1] of 2.41, a PBM binding z-score [2] of 3.29 and a PBM binding z-score [3] of 2.12. For the same sequence, the PBM binding z-score [4] was 1.95, the PBM binding z-score [5] was 0.228 and the PBM binding z-score [6] was 3.11. It also gave a PBM binding z-score [7] of 1.55, a PBM binding z-score [8] of 2.1 and a PBM binding z-score [9] of 0.695. For the same sequence, the PBM binding z-score [10] was 1.08.

Sequence CGTCAAAGTTCAACTAAGGTAACGTCAAGCACGC has a PBM binding z-score [1] of 7.22, a PBM binding z-score [2] of 6.46 and a PBM binding z-score [3] of 4.23. It also gave a PBM binding z-score [4] of 4.17, a PBM binding z-score [5] of 2.06 and a PBM binding z-score [6] of 5.14. For the same sequence, the PBM binding z-score [7] was 5.08, the PBM binding z-score [8] was 5.67 and the PBM binding z-score [9] was 2.61. It also gave a PBM binding z-score [10] of 4.36.

ATCTCGAGGTAAGACTCAGTTCAGTGAAGAACGC gave a PBM binding z-score [1] of 0.0769, a PBM binding z-score [2] of -0.0595 and a PBM binding z-score [3] of -0.0445. The PBM binding z-score [4] was -0.053, the PBM binding z-score [5] was -0.194 and the PBM binding z-score [6] was 0.0746. The PBM binding z-score [7] was 0.0104, the PBM binding z-score [8] was -0.287 and the PBM binding z-score [9] was -0.212. It also gave a PBM binding z-score [10] of -0.236.

In the case of TAGCCTAGGTGAGATCGGGCCAGTATACGCTATA, the PBM binding z-score [1] is reported as -0.31, the PBM binding z-score [2] is reported as -0.533 and the PBM binding z-score [3] is reported as -0.692. It also gave a PBM binding z-score [4] of -0.901, a PBM binding z-score [5] of -0.702 and a PBM binding z-score [6] of -0.453. For the same sequence, the PBM binding z-score [7] was 0.201, the PBM binding z-score [8] was -0.291 and the PBM binding z-score [9] was -0.335. For the same sequence, the PBM binding z-score [10] was -0.319.

TGACCAAGGTGAAAGGTCGTTGATGCACGCCTTG was tested, and the PBM binding z-score [1] was 3.6, the PBM binding z-score [2] was 2.98 and the PBM binding z-score [3] was 0.293. For the same sequence, the PBM binding z-score [4] was 2.62, the PBM binding z-score [5] was -0.814 and the PBM binding z-score [6] was 5.24. It also gave a PBM binding z-score [7] of 8.5, a PBM binding z-score [8] of 7.41 and a PBM binding z-score [9] of 6.27. For the same sequence, the PBM binding z-score [10] was 7.51.

For AGTCAAAGTGCACTAGGTAACGTAAGATTCAGCT, the PBM binding z-score [1] was -0.308, the PBM binding z-score [2] was -0.0298 and the PBM binding z-score [3] was -0.372. The PBM binding z-score [4] was -0.0247, the PBM binding z-score [5] was -0.424 and the PBM binding z-score [6] was 1.85. It also gave a PBM binding z-score [7] of 3.36, a PBM binding z-score [8] of 3.28 and a PBM binding z-score [9] of 1.04. For the same sequence, the PBM binding z-score [10] was 1.89.

For AGTCAAAGTTCACTAGCTAACGTAAGATTCAGCT, the PBM binding z-score [1] was 4.87, the PBM binding z-score [2] was 4.82 and the PBM binding z-score [3] was 2.93. It also gave a PBM binding z-score [4] of 3.04, a PBM binding z-score [5] of 1.11 and a PBM binding z-score [6] of 3.91. It also gave a PBM binding z-score [7] of 5.29, a PBM binding z-score [8] of 5.49 and a PBM binding z-score [9] of 2.82. For the same sequence, the PBM binding z-score [10] was 4.54.

Work on TCTCGGAGGACACGAAGGTCACAGCTTTCCAGAG yielded a PBM binding z-score [1] of 2.69, a PBM binding z-score [2] of 2.82 and a PBM binding z-score [3] of 1.52. For the same sequence, the PBM binding z-score [4] was 2.65, the PBM binding z-score [5] was -0.279 and the PBM binding z-score [6] was 3.64. For the same sequence, the PBM binding z-score [7] was 1.64, the PBM binding z-score [8] was 3.1 and the PBM binding z-score [9] was 2.74. For the same sequence, the PBM binding z-score [10] was 2.74.

TCTCGGAGGACACGAAGGTCATAGCTTTCCAGAG gave a PBM binding z-score [1] of 2.87, a PBM binding z-score [2] of 2.73 and a PBM binding z-score [3] of 1.72. It also gave a PBM binding z-score [4] of 2.61, a PBM binding z-score [5] of -0.514 and a PBM binding z-score [6] of 3.18. It also gave a PBM binding z-score [7] of 1.09, a PBM binding z-score [8] of 2.57 and a PBM binding z-score [9] of 2.55. It also gave a PBM binding z-score [10] of 2.54.

For CGTCCGAGGTCAGCAGGTCAGTGAAAGCGACGTG, the PBM binding z-score [1] was 6.67, the PBM binding z-score [2] was 4.61 and the PBM binding z-score [3] was 0.517. The PBM binding z-score [4] was 3.78, the PBM binding z-score [5] was 0.00416 and the PBM binding z-score [6] was 5.44. It also gave a PBM binding z-score [7] of 5.32, a PBM binding z-score [8] of 5.3 and a PBM binding z-score [9] of 1.73. For the same sequence, the PBM binding z-score [10] was 4.16.

Work on CCTAGTTGGTCAAGGCCACACACGCTATAGGTAC yielded a PBM binding z-score [1] of 0.421, a PBM binding z-score [2] of 0.312 and a PBM binding z-score [3] of 0.477. It also gave a PBM binding z-score [4] of 0.547, a PBM binding z-score [5] of 0.294 and a PBM binding z-score [6] of 0.252. It also gave a PBM binding z-score [7] of 0.917, a PBM binding z-score [8] of 0.608 and a PBM binding z-score [9] of -0.0145. The PBM binding z-score [10] was 0.142.
